# Results: PubChem BioAssay AID1026 (Columbia University Molecular Screening Center, 2008)
# Activity calls are given as the source filed them. The rule behind the calls is not given here.
# Biological target: Bifunctional epoxide hydrolase 2 (Homo sapiens) (UniProt P34913)
# Test: sEH inhibitor concentration-response potency, dose response, biochemical, human sEH, fluorescence, Infinite200 (AID 1026)
# Conditions: recombinant human sEH, fluorogenic substrate, at 0.2 µM, hits give high values
# Chain of Bifunctional epoxide hydrolase 2 (Homo sapiens) (P34913 whole entry, looked up): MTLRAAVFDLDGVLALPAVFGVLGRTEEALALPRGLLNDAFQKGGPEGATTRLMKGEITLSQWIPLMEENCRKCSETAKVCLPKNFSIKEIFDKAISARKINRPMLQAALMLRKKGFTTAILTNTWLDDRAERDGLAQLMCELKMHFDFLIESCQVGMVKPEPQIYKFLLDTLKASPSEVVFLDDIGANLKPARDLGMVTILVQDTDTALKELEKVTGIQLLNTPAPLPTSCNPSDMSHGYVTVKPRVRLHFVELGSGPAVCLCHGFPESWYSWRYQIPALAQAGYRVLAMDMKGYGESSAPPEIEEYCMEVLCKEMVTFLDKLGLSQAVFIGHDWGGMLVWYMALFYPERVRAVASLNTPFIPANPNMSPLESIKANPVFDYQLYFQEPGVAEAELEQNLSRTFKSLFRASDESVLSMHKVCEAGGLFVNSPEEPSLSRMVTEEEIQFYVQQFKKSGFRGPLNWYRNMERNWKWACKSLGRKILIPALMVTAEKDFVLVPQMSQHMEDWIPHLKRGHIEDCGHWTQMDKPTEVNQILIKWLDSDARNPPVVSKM
structure (smiles),measurement,value
CC(Cc1ccccc1)NC(=O)NC(C)Cc1ccccc1 (stereo unspecified),inhibition,71.6% (inactive)
